Hits are enriched below; roughly 8% of the tested compounds scored in any of these assays.
FMDV antiviral – foot and mouth disease virus antiviral activity; FMDV antiviral cell-based qHTS; 410,000 compounds, 1.2% hits; Potency, µM (highest dose often 57.9 µM), inactives show at the top dose activity change, negative = inhibition, hits mostly inhibitors; AID 1159524; calls by dose curve; tested in HEK293T cells; note: read-out not given here; potency is the fitted concentration of half-maximal effect; % is set by controls: 0 for no effect and ±100 for the full control effect; nearly all actives have a fitted effect of over 45% in size
LASV entry inh – inhibitors of Lassa virus binding or cell entry. Potency, µM (titrated, usually from 37.9 µM), for the others: at the highest dose activity change, negative = inhibition, usual class: inhibitors. AID 540256. Lassa virus pseudotype entry inhibition, cell reporter. 300,000 compounds, 1.2% hits; calls by dose curve; tested in HEK293 cells; note: potency is the fitted concentration of half-maximal effect; % is set by controls: 0 for no effect and ±100 for the full control effect; nearly all actives have a fitted effect of over 50% in size
SARS PLpro yeast – SARS-CoV PLP inhibition in yeast; S. cerevisiae expressing SARS-CoV PLpro, growth rescue; Potency, µM (doses to about 32.9 µM), without a hit: at the top dose activity, positive = growth rescue, usual class: activators; 330,000 compounds, 0.19% hits; AID 485353; calls by dose curve; note: potency is the fitted concentration of half-maximal effect; 0% is about no effect; nearly all actives have a fitted effect of over 55% in size
MARV entry inh – blocks Marburg virus binding to or entry into cells; Marburg virus pseudotyped entry inhibition, cell reporter; Potency, µM (highest dose often 37.8 µM), inactives show at the top dose activity change, negative = inhibition, usual class: inhibitors; 300,000 compounds, 1.8% hits; AID 540276; calls by dose curve; tested in HEK293 cells; note: potency is the fitted concentration of half-maximal effect; % is set by controls: 0 for no effect and ±100 for the full control effect
HCV inh – HCV inhibition. Huh7.5.1 HCVcc-Cre infection, luciferase reporter, 44 h. Potency, µM (titrated, usually from 41.8 µM), for inactives: at the top dose activity change, negative = inhibition, hits mostly inhibitors. 340,000 compounds, 3.4% hits; active = well fitted inhibition curve with a large enough effect; inconclusive = small, poorly fitted or top-dose-only effect, or another doubt; inactive = no such curve, though single readings can be large or run the other way; note: potency is the fitted concentration of half-maximal effect; % is set by controls: 0 for no effect and ±100 for the full control effect
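Whole-lifecycle infectious HCVcc-Cre system; cells 1,000/well, compound then virus (~0.5 moi) added 4 h after plating, 44 h culture. Luciferase read 15 sec following 15 min substrate incubation, room temp.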
HCMV antiviral – inhibitors of human cytomegalovirus; HFF cells, HCMV-luciferase reporter, 72 h; active compounds read low; activity change, negative = inhibition, % at 57.5 µM; 410,000 compounds, 4.5% hits; AID 1259415; in the data active = activity change below about -60%; inconclusive = no clear call, values can overlap the other calls; inactive = above about -39%; note: % is set by controls: 0 for no effect and ±100 for the full control effect
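Luciferase read-out from HCMV-luciferase-infected HFFs (MOI 1 PFU/cell) 72 h post infection at 37C; compounds added after 16 h cell attachment; activity normalized between buffer-only basal and Salinomycin (10uM) inhibitor controls.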
* = called active by the depositor; u = inconclusive; x = no result given; [ ] = remark or other dose.

SMILES	FMDV antiviral	LASV entry inh	SARS PLpro yeast	MARV entry inh	HCV inh	HCMV antiviral
CC(=O)Nc1cc2c(s1)c1cnn(Cc3ccccc3F)c(=O)c1n2C	x	x	-2.0%	x	x	x
O=C(Nc1ccc(SC(F)F)cc1)c1cc(-c2ccc3c(c2)OCCO3)on1	u	u	x	-19.1%[46.1 µM]	x	-66.4*
CCOc1ccc(OCc2ccc(C(=O)NC(C)C)o2)cc1	-2.7%	x	-0.6%	x	u	26.0
COc1ccc2c(=O)c3c(=O)n(Cc4ccco4)c(-c4ccc(C)cc4)nc3oc2c1	u	-5.7%	-7.0%	10.7%	-28.6%	10.5
O=C(O)CSc1cc(NS(=O)(=O)c2ccc(Cl)cc2)c2ccccc2c1O	u	u	-12.0%	u	u	-92.5*
Cc1ccccc1NC(=O)Cn1c(=O)n(Cc2ccc3c(c2)OCO3)c(=O)c2ccccc21	-14.7%	-11.3%[46.1 µM]	x	-19.3%[46.1 µM]	x	-61.4*
CCS(=O)(=O)c1ncc(Cl)c(C(=O)NCc2ccc(OC)cc2)n1	25.1µM*	u	x	x	x	-96.5*
O=C(C1CCN(C2CCN(Cc3ccc4c(c3)CCO4)CC2)CC1)N1CCCC1	-24.0%	-5.2%[46.1 µM]	-1.0%	4.47µM*	u	-19.9
CCOP(=O)(OCC)OCC	-22.4%	x	4.5%	x	27.2%	15.5
Cc1c(C(=O)N2CCCCC2)sc2ncnc(NCCc3ccccn3)c12	-17.9%	x	x	x	x	x
Cc1ccc(OC(=O)C2c3ccccc3Oc3ccccc32)cc1C	-25.4%	18.4µM*	5.2%	u	-1.9%	-27.6
COc1cccc(/C=N/n2c(SC)nnc2-c2ccccc2)c1OC	u	11.2µM*	6.5%	u	-4.9%	-29.4
CCCCCCCCCCCCCCCC(=O)NCC(COP(=O)([O-])OCC[N+](C)(C)C)OCC (stereo not drawn)	x	-11.0%	x	6.51µM*	x	x
CSc1ccc(CNC(=O)C2CCC(=O)N(CCc3ccc(Cl)cc3)C2)cc1 (stereo not drawn)	-18.7%	x	x	x	x	7.8
CCS(=O)(=O)c1ncc(Cl)c(C(=O)Nc2ccccc2OC)n1	3.55µM*	u	-0.2%	-16.0%[46.1 µM]	u	-19.9
CCOc1cc(CNC(=O)c2ccccc2NC(=O)c2nsc3ccccc23)ccc1OC	-19.5%	0.0%[46.1 µM]	x	x	x	-81.6*
COc1cc(C)ccc1NC(=O)Cc1csc(NC(=O)Nc2ccccc2OC)n1	u	u	-8.7%	u	8.91µM*	-10.1
COc1ccc(OC)c(N(C)S(=O)(=O)c2ccc3c(c2)NC(=O)CC(=O)N3)c1	-10.9%	-0.2%[46.1 µM]	x	14.5%[46.1 µM]	x	-2.8
Cc1cc(C(=O)N/N=C/c2ccc(C)o2)c2ccccc2n1	-6.3%	u	7.7%	u	-4.9%	-63.0*
CCCOc1cccc(-c2nn(-c3ccccc3)cc2/C=C(\C#N)C(=O)NCCCn2ccnc2)c1	-9.0%	-13.9%	-15.1%	u	u	-19.3
COC(=O)NC(CCc1ccccc1)C(C(C)=O)C(=O)OC (stereo not drawn)	x	x	x	-23.9%[14.2 µM]	x	x
COc1cccc(N2CCN(c3ncnc4c3c(-c3ccccc3)cn4-c3ccc(C)cc3)CC2)c1	-1.6%	26.7%[46.1 µM]	x	x	x	-62.9*
O=C(NNc1nc2ccc(Cl)cc2s1)c1cc(-c2cccs2)nc2ccccc12	u	-23.3%	-60.1%	u	-3.0%	87.5
COc1ccc2c3c([nH]c2c1)[C@@H](CO)N(C(=O)CC1CC1)CC31CCN(Cc2ccncc2)CC1	x	x	x	x	x	-73.7*
O=C(/C=C\Nc1ccccn1)c1ccc(Cl)cc1	x	u	-10.6%	6.51µM*	-11.4%	-33.2
SMILES	FMDV antiviral	LASV entry inh	SARS PLpro yeast	MARV entry inh	HCV inh	HCMV antiviral
Cc1cccc(Nc2nc(-c3ccncc3)cs2)c1	4.6%	x	-11.7%	x	u	37.2
CC(=O)c1c(C)[nH]c(C(=O)OCCCCN2C(=O)c3ccccc3C2=O)c1C	12.6µM*	u	-5.7%	8.2µM*	10µM*	x
Cc1ccc(/C=N/n2c(COc3ccccc3)n[nH]c2=S)s1	-8.9%	6.51µM*	12.2%	7.6%	-12.5%	-17.5
CC1=CC(C)(C)N(S(=O)(=O)c2ccc(C)cc2)c2cc(C)ccc21	x	u	-29.0%	2.59µM*	u	-84.7*
CCCCCn1c2nc3ccccc3nc2c2c(=O)n(CC(C)C)cnc21	-17.6%	-0.7%	-1.8%	2.5%[46.1 µM]	23.0%	x
Cc1c(/C=C/C(=O)c2ccc(O)cc2)cnn1C	11.1%	1.2%	3.2%	-15.4%	u	-14.4
Cc1nc2nc(-c3ccc(Cl)cc3)cn2nc1C	u	u	-4.8%	-11.7%	0.1%	60.6
Cc1cc(NC(=O)CCCSc2nc(-c3ccco3)cc(C(F)(F)F)n2)n(-c2ccccc2)n1	u	-16.5%	5.2%	-48.6%	11.2µM*	-6.0
CC(=O)c1ccc(OC(=O)C2c3ccccc3Oc3ccccc32)cc1	-16.2%	20.4%	0.2%	u	15.2%	0.6
Cc1cccc(C)c1NC(=O)C(Nc1ccccc1)c1ccccc1F (stereo not drawn)	x	x	x	x	x	8.0
O=C(Cc1nc2ccccc2[nH]1)c1cccc([N+](=O)[O-])c1	-19.8%	x	-1.6%	x	11.2µM*	-16.9
O=C(Cc1ccccc1)NCC(=O)N1CCN(c2ccccc2)CC1	-13.8%	-4.2%	-0.3%	u	24.3%	x
C=CCSc1n[nH]c(-c2ccccc2)n1	21.9%	11.4%	-15.9%	u	0.4%	-89.3*
Cc1ccc(N2CN=c3s/c(=C\c4cccnc4)c(=O)n3C2)cc1	19.0%	7.0%	2.9%	-20.5%[46.1 µM]	-11.5%	-69.0*
COc1ccc(Cl)cc1NC(=O)CNc1ccccc1CN(C)C1CCCCC1	u	u	0.0%	2.51µM*	-28.3%	3.3
COc1cc(NC(=O)c2ccccc2-n2cnnn2)cc(OC)c1	-7.8%	5.8%	3.5%	u	-11.1%	5.7
CS(=O)(=O)Nc1ccc(C(=O)Nc2ccccc2C(=O)N2CCCC2)cc1	8.0%	-6.1%	15.8µM*	-2.9%	1.1%	47.8
CCn1ccc2cc(S(=O)(=O)N3CCC(C(=O)NCCc4ccccc4)CC3)ccc21	-11.2%	-3.3%[46.1 µM]	x	x	x	9.3
COc1ccc(CNc2ccc(Cl)cc2)cc1Cn1ccnc1	u	-14.5%	-4.5%	u	u	-20.4
CCCc1cc(=O)oc2cc(C)cc(OCC(=O)NCCN3CCOCC3)c12	-17.5%	x	-6.5%	x	-23.9%	-7.4

Screening data: PubChem, National Center for Advancing Translational Sciences (NCATS)
